Measurements reported in PMC4336329 (PLoS ONE, 2015).
Out of some 310,000 compounds screened, about 2,200 (0.71%) showed an effect of 50% or more. Effects have a minus sign here. For the sample, strong results were picked, then their nearest neighbours and some compounds at random.

Target: human ether-à-go-go-related gene (hERG) potassium channel (human, UniProt Q12809)
Experiment: primary screen, population patch clamp on CHO cells stably expressing hERG; higher = less effect of the substance

Chain of human ether-à-go-go-related gene (hERG) potassium channel (Q12809 whole entry, looked up): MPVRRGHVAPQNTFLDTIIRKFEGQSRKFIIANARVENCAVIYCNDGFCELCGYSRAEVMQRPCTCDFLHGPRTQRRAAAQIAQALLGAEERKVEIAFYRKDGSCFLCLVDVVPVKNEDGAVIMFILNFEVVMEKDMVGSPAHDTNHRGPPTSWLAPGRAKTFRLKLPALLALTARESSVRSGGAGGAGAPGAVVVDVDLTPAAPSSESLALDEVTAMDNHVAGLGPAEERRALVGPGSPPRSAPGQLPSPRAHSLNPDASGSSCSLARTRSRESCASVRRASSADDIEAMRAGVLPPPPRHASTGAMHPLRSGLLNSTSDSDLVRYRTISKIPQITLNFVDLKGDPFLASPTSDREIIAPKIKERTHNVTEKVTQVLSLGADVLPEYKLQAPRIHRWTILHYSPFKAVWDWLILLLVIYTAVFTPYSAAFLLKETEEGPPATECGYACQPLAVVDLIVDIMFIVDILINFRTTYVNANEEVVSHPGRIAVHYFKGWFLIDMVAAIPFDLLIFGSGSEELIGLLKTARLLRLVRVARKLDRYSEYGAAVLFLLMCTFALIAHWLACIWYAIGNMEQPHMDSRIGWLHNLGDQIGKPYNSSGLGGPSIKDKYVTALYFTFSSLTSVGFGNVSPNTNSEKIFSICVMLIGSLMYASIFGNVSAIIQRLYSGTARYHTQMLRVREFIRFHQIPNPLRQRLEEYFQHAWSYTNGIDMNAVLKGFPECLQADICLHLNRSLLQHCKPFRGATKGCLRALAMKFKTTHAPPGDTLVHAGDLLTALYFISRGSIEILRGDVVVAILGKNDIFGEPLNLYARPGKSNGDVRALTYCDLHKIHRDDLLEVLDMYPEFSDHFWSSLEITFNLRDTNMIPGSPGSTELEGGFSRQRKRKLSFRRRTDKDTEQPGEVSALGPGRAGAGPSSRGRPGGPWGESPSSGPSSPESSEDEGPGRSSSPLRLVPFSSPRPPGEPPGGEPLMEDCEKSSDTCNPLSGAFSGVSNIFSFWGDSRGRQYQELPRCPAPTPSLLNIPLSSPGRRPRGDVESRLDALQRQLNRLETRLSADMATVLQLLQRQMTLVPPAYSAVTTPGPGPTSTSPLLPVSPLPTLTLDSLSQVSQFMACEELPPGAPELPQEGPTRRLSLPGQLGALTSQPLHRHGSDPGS

| Structure (SMILES) | hERG current change (%, negative = inhibition) at 1uM [%] |
| --- | --- |
| COc1ccc(Nc2nc(N)nc(CN3CCOCC3)n2)cc1 | 1.93 |
| CCOC(=O)C(Cc1ccccc1)(NC(C)=O)C(=O)OCC | 14.4 |
| COc1ccc(C(=O)NC2CCCCCCC2)cc1OC | 9.08 |
| CC1=C(C)C(=O)N(c2ccccn2)C1=O | 11.4 |
| CN(C)c1ccc(C(=O)Nc2ccc(O)c3c(=O)cc(-c4ccccc4Cl)oc23)cc1 | 2.71 |
| O=C(CN1CCN(c2ccccc2)CC1)Nc1ccc(OCc2ccccc2)cc1 | 13.4 |
| CC(C)c1ccc(C(=O)NCCCN2CCN(CCCNC(=O)c3ccc(C(C)C)cc3)CC2)cc1 | -86.4 |
| CC(C)Sc1nc2c(c(=O)[nH]c(=O)n2C)n1Cc1ccc(Cl)cc1 | 4.3 |
| Cc1cc(C)nc(OC(C(=O)O)C(OCCC(C)C)(c2ccccc2)c2ccccc2)n1 (centres unmarked) | 10.8 |
| Cc1ccc(C(=O)N/C(=C/c2ccc(F)cc2)C(=O)NCc2ccncc2)cc1 | -78.4 |
| Cc1cccn2c(=O)c3cc(C(=O)NC4CCCC4)sc3nc12 | 2.15 |
| O=C(CCl)NN=C(c1ccccc1)c1ccccc1 | 5.28 |
| C=CCOc1ccccc1CN1CCC(Cc2ccccc2)CC1 | -51.6 |
| CCOC(=O)C(C(=O)OCC)C(Nc1cccc(Br)c1)c1ccccc1 (centres unmarked) | 14.1 |
| O=C(/C=C/c1ccc(Cl)cc1)NCc1ccncc1 | 9.09 |
| CCN(CC(=O)NCc1cccnc1)S(=O)(=O)c1ccc(OC)cc1 | 0.0713 |
| c1ccc(OCc2nn3c(-c4ccccn4)nnc3s2)cc1 | 12.2 |
| Oc1ccccc1-[n+]1c(-c2ccccc2)cc(-c2ccccc2)cc1-c1ccccc1.[O-][Cl+3]([O-])([O-])[O-] | -40.5 |
| CCCN1CCN(C(=S)Nc2ccc([N+](=O)[O-])cc2)CC1 | -11 |
| O=C(Nc1cc(C(=O)N2CCOCC2)ccc1N1CCCC1)c1cccs1 | -78.2 |
| CCc1ccc2nc(Nc3nc(COC)cc(=O)[nH]3)nc(C)c2c1 | -64.8 |
| CCN1CCc2c(sc(NC(=O)c3ccc(C(=O)c4ccccc4)cc3)c2C(N)=O)C1.Cl | -7.72 |
| Cc1cc(C)c(CN2CCC(CO)(CCOc3ccccc3)CC2)cc1C | -0.659 |
| CCCc1[nH]n(-c2ccc([N+](=O)[O-])cc2)c(=O)c1C=NCCc1ccc(OC)c(OC)c1 | 4.23 |
| O=C(NC1CCCCC1)c1ccccc1NC(=O)C1CC(=O)N(c2ccc(Cl)cc2)C1 (centres unmarked) | 13.2 |

| Structure (SMILES) | hERG current change (%, negative = inhibition) at 1uM [%] |
| --- | --- |
| COc1ccc(CC2(CO)CCN(Cc3ccc4nsnc4c3)CC2)cc1 | -4.45 |
| Cc1ccc(Cn2c(CN3CC(C)OC(C)C3)nc3c2c(=O)[nH]c(=O)n3C)cc1 (centres unmarked) | -3.88 |
| Cc1ccc(NC(=O)/C=C/c2ccc([N+](=O)[O-])s2)c(C)c1 | 10.5 |
| CC1CC(C)CN(c2nc3c(c(=O)n(C)c(=O)n3C)n2C)C1 (centres unmarked) | 11.1 |
| CCOc1ccccc1-n1c(SCC(=O)NC(C)CC)nnc1-c1ccoc1C (centres unmarked) | -2.44 |
| Br.c1ccc(C2CNCc3c2ccc2ccccc32)cc1 (centres unmarked) | 1.84 |
| Cc1ccc2nc(C)c3c(c2c1)N(c1ccc(F)cc1)CC3 | -94.5 |
| CCOC(=O)C1CCCN(C(=O)c2cc(-c3ccccc3)on2)C1 (centres unmarked) | 3.94 |
| Cn1c(-c2cccc([N+](=O)[O-])c2)cnc1NCc1ccc(C#N)cc1.O=C(O)C(=O)O | -56.4 |
| Cc1c(-c2ccccc2)oc2c(C(=O)OCC(=O)Nc3cccc(F)c3)cccc2c1=O | 5.94 |
| CSc1ccc(CNc2ncc(-c3cccc([N+](=O)[O-])c3)n2C)cc1.O=C(O)C(=O)O | -26.5 |
| CC1CCc2c(sc3nc(CN4CCN(S(=O)(=O)c5ccccc5[N+](=O)[O-])CC4)[nH]c(=O)c23)C1 (centres unmarked) | -0.366 |
| OCCC1CN(Cc2nc(-c3ccccc3)cs2)CCN1CCc1ccccc1 (centres unmarked) | -42.8 |
| CCN(CC(=O)NCc1ccc(F)cc1)C(=O)CN1CCN(c2ccccc2OC)CC1 | -44.4 |
| CCNC(=O)C1(c2ccccc2)CCCC1 | 5.42 |
| CCOC(=O)Cn1c2c(c(=N)c3ccccc31)CCC2.Cl | 12.7 |
| O=C(O)c1ccc(SCc2cnc(Cl)s2)cc1 | -79.6 |
| CC(C)c1ccc(OCC(O)CN2CCN(c3ccccn3)CC2)cc1.Cl (centres unmarked) | -27.7 |
| Cc1nc2ccccc2c(=O)n1-c1ccc([N+](=O)[O-])cc1 | 11.2 |
| O=C(Nc1ccccc1Cl)c1cc(S(=O)(=O)N2CCCCC2)ccc1N1CCOCC1 | -5.21 |
| Cc1cccc(N2CCN(CC(O)COCc3cccs3)CC2)c1C (centres unmarked) | -63.9 |
| CC(/C=C/c1ccc(N(C)C)cc1)=N\N=C(/N)SC1CC(=O)N(c2ccc(C(=O)O)cc2)C1=O (centres unmarked) | 3.7 |
| COc1ccc(Sc2ccc(NC(=O)c3ccccc3Cl)cc2C#N)cc1 | 8.52 |
| FCCCOc1ccc(/C=N/OCc2ccc(Cl)cc2Cl)cc1 | 9.53 |
| COCc1nc(-c2ccc(-c3ccc(C)cc3)nc2OC)no1 | 4.81 |
